High-throughput results deposited in PubChem by Johns Hopkins Ion Channel Center.
Sampled rows, rich in hits. Any-hit rate of the full collection: about 1.6%.
KCNQ2 block: blocks the rat KCNQ2 potassium channel; B-score at 10 µM; CHO-K1 KCNQ2, FluxOR thallium flux, 20 min; hits give low values; 1.1% of 310,000 active; O88943;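 active = fluorescence ratio B-score at most minus 3 library SDs, with starting brightness B-score within 2 library SDs, cut at about -5.5 in these data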
Target sequence (O88943 whole entry, looked up): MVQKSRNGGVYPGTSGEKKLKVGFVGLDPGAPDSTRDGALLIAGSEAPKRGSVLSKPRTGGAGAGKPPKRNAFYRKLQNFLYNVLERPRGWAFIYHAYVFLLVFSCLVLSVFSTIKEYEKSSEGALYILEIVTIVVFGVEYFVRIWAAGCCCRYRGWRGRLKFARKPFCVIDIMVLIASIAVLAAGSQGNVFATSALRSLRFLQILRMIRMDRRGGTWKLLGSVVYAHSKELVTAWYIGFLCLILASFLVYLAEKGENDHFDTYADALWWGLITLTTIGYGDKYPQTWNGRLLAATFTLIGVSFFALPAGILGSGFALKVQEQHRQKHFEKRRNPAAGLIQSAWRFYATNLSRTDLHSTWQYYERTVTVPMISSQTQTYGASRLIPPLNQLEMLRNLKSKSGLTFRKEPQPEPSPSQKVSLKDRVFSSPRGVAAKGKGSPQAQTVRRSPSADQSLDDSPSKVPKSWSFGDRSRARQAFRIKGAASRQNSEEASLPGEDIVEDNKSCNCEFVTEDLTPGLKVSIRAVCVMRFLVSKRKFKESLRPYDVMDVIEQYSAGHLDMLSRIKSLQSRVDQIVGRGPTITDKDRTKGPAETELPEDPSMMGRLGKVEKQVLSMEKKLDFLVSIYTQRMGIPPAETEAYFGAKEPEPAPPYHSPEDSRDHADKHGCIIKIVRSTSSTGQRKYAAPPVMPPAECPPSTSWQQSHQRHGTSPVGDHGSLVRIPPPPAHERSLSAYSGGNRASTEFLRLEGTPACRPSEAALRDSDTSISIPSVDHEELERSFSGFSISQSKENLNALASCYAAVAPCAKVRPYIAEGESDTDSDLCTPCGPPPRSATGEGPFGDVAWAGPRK
KCNQ2 pot: KCNQ2 (rat) channel potentiation | 0.54% of 310,000 active | AID 2239 | B-score at 10 µM | CHO-K1 KCNQ2, FluxOR thallium flux fluorescence; hits give high values | O88943;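 active = fluorescence ratio B-score at least 3 SD of library B-scores, with initial fluorescence B-score within 3 of them, cut at about 5.3 in these data; same plate scores as AID 2156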;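 also: B-score of peak minus minimum over baseline fluorescence ratio after K+ and Tl+ stimulus; positive B-score means potentiation of KCNQ2 with more thallium influx and brighter signal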
KCNQ2 inh conf: rat KCNQ2 channel inhibition, confirmatory screen. shares compounds with KCNQ2 block. KCNQ2-expressing cells, thallium flux; hits give low values. activity change, negative = inhibition, % at 10 µM. 57% of 1,000 active. AID 493025;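 also: 0% = vehicle wells and values are ratio percent relative to vehicle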
KCNQ1 spec: KCNQ2 inhibitor that also affects human KCNQ1 channel; 15% of 1,000 active; AID 493026; shares compounds with KCNQ2 block; activity change, negative = inhibition, % at 10 µM; KCNQ1-expressing cells, FluxOR thallium flux fluorescence; hits give low values;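 active = activity change at least 3 SD of negative controls below their mean in both duplicate wells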;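 also: CHO cells stably transfected with KCNQ1 and depolarized by potassium stimulus; peak minus minimum fluorescence over baseline after thallium addition; 0% = vehicle negative control and -100% = blank without thallium stimulus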
CHO Tl ctr: activity in parental CHO cells lacking KCNQ2; shares compounds with KCNQ2 block; AID 493029; 14% of 1,000 active; activity change, % at 10 µM; thallium flux counter-screen; hits give low values;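 also: 0% = vehicle negative controls with stimulus buffer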
KCNQ2 inh confirm: confirmation of rat KCNQ2 potassium channel inhibitors. shares compounds with KCNQ2 block. KCNQ2-expressing cells, automated patch clamp current. calls only at 10 µM. 49% of 550 active. AID 588531
* hit, by the source's call. Unless noted, no rule for the calls is given here.

Cc1nc2c(-c3ccccc3)c(C)nn2c(N)c1-c1ccccc1 was read as KCNQ2 block -7.46*, KCNQ2 pot -7.46, KCNQ2 inh conf -34.0%*, KCNQ1 spec inactive, CHO Tl ctr inactive and KCNQ2 inh confirm inactive.
Screening Cc1nc(Sc2cccn2C)c(C(F)(F)F)c(=O)[nH]1 returned KCNQ2 block inactive and KCNQ2 pot 1.53.
CN(C)CCCNC(=O)/C(=C\c1ccc(-c2ccc(Br)cc2)o1)NC(=O)c1ccccc1 was read as KCNQ2 block inactive.
Cc1ccc(C(=O)/C=C/C(=O)c2ccc(C)cc2)cc1 was read as KCNQ2 block -7.53*, KCNQ2 pot -7.53, KCNQ2 inh conf inactive, KCNQ1 spec inactive and CHO Tl ctr inactive.
For CCOc1ccc(C2=NNC(c3cccnc3)=Nc3ccc(OC)cc32)cc1 the results were KCNQ2 block inactive.
Screening c1ccn2cc(CSC3=NCCS3)nc2c1 returned KCNQ2 block inactive and KCNQ2 pot 0.1.
For CN(C)c1ccc(C2CC(c3cccc(NS(C)(=O)=O)c3)=NN2C(=O)c2ccccc2)cc1 (configuration not stated) the results were KCNQ2 block inactive.
Screening C/C=C(/C)C(=O)Nc1cccc(C2=NOC3(C2)C[C@@H](C(N)=O)N(C(=O)c2ccc(OC)cc2)C3)c1 (some centres not stated) returned KCNQ2 block inactive and KCNQ2 pot 0.23.
`COc1ccc(C(=O)C(CN2CCOCC2)c2ccccc2)cc1F` (configuration not stated) gave KCNQ2 block inactive.
For COc1ccc(C)cc1S(=O)(=O)N(CC(=O)Nc1cccc([N+](=O)[O-])c1)c1ccccc1 the results were KCNQ2 block inactive and KCNQ2 pot 0.79.
Cc1cc(C(=O)CN2C(=O)NC3(CCCc4ccccc43)C2=O)c(C)n1Cc1cccs1 (configuration not stated) was read as KCNQ2 block inactive.
`COC(=O)c1ccc(C(=O)OC)c(NC(=O)COC(=O)CC2CC3CCC2C3)c1` (configuration not stated) gave KCNQ2 block -11.4*, KCNQ2 pot -11.4, KCNQ2 inh conf inactive, KCNQ1 spec inactive and CHO Tl ctr inactive.
For CCCn1c(CNC(=O)Cc2ccccc2)nc2ccccc21 the results were KCNQ2 block -6.74*, KCNQ2 pot -6.74, KCNQ2 inh conf inactive, KCNQ1 spec inactive and CHO Tl ctr inactive.
O=C(Sc1nnc(-c2ccccc2)o1)N1c2ccccc2Sc2ccccc21 was read as KCNQ2 block -6.84*, KCNQ2 pot -6.84, KCNQ2 inh conf inactive, KCNQ1 spec inactive and CHO Tl ctr inactive.
Screening CCOC(=O)c1c(-c2cccs2)csc1NC(=O)COC(=O)c1c(C)noc1C returned KCNQ2 block -10.1*, KCNQ2 pot -10.1, KCNQ2 inh conf -24.0%*, KCNQ1 spec inactive, CHO Tl ctr inactive and KCNQ2 inh confirm inactive.
`CN(C)CCOc1ccc(C(C)(C)c2ccccc2)cc1` gave KCNQ2 block inactive.
CS(=O)(=O)c1ccccc1-c1nnc(NC(=O)c2ccc(S(=O)(=O)N3CCCC3)cc2)o1 was read as KCNQ2 block inactive.
Screening O=C1CCCC(O)=C1Sc1ccccc1C(=O)O returned KCNQ2 block inactive.
Screening Cc1ccc(-c2ccc(C(=O)NCc3ccccc3)o2)c2ccccc12 returned KCNQ2 block inactive.
`COc1cc2c(cc1OC)C(C)N(C(=O)c1cc3c(s1)-c1c(C)cccc1OC3)CC2` (configuration not stated) gave KCNQ2 block -6.68*, KCNQ2 pot -6.68, KCNQ2 inh conf -36.5%*, KCNQ1 spec inactive, CHO Tl ctr inactive and KCNQ2 inh confirm active.
O=C1CC(=O)N(c2ccccc2)c2ccccc21 was read as KCNQ2 block inactive.
Screening CN(C)C(CNC(=O)c1ccc(-c2ccccc2)cc1)c1ccccc1 (configuration not stated) returned KCNQ2 block -6.63*, KCNQ2 pot -6.63, KCNQ2 inh conf inactive, KCNQ1 spec inactive and CHO Tl ctr inactive.
For CC1=C(C(=O)OC2CCCCC2)C(c2cccc([N+](=O)[O-])c2)NC(=O)N1 (configuration not stated) the results were KCNQ2 block inactive and KCNQ2 pot 1.69.
`O=C(CCCn1c(=O)c2sccc2n(Cc2cc(=O)n3ccccc3n2)c1=O)NCc1ccco1` gave KCNQ2 block inactive and KCNQ2 pot 0.54.
For CCCCn1c(=O)[nH]c(=O)c2c1ncn2Cc1ccco1 the results were KCNQ2 block inactive and KCNQ2 pot 0.89.
For CCCn1nc(NC(C)=O)c2cc3cccc(C)c3nc21 the results were KCNQ2 block inactive and KCNQ2 pot 1.62.
For O=C(N1CCOCC1)N(CCN1CCOCC1)Cc1cccc2ccccc12 the results were KCNQ2 block inactive.
For COc1cccc(/C=N/NC(=O)c2ccc([N+](=O)[O-])cc2Cl)c1O the results were KCNQ2 block inactive and KCNQ2 pot 7.73*.
For CN(O)/C=C/C(=O)c1ccc(Br)cc1 the results were KCNQ2 block inactive.
O=C(COC(=O)C1CCN(c2ccc(C(F)(F)F)cn2)CC1)NCCc1ccccc1 was read as KCNQ2 block inactive and KCNQ2 pot 1.92.
Cc1ccc(OCCCCN(C)Cc2ccccc2)c(Br)c1 was read as KCNQ2 block inactive.
Screening CC(C)NC(C(=O)Nc1cc(Cl)cc(Cl)c1)c1ccccc1 (configuration not stated) returned KCNQ2 block -8.11*, KCNQ2 pot -8.11, KCNQ2 inh conf -36.0%*, KCNQ1 spec inactive, CHO Tl ctr inactive and KCNQ2 inh confirm inactive.
Screening O=C(O)CN1CCCC1=Nc1ccccc1 returned KCNQ2 block inactive.
`CCc1cc(/C(Cc2csc(C)n2)=N/O)c(O)cc1O` gave KCNQ2 block -7.65*, KCNQ2 pot -7.65, KCNQ2 inh conf -37.5%*, KCNQ1 spec -34.5%*, CHO Tl ctr -28.5%* and KCNQ2 inh confirm active.
For Cc1ccccc1OCc1nc(-c2cccnc2)no1 the results were KCNQ2 block inactive and KCNQ2 pot 0.5.
For CCOc1cc(CNCCc2ccc(S(N)(=O)=O)cc2)cc(Cl)c1OCc1ccccc1 the results were KCNQ2 block -9.38*, KCNQ2 pot -9.38, KCNQ2 inh conf -30.5%*, KCNQ1 spec inactive, CHO Tl ctr inactive and KCNQ2 inh confirm inactive.
For COc1cccc(/C=C2\SC(=S)N(N3CCOCC3)C2=O)c1OC the results were KCNQ2 block -8.59*, KCNQ2 pot -8.59, KCNQ2 inh conf -34.5%*, KCNQ1 spec inactive, CHO Tl ctr inactive and KCNQ2 inh confirm inactive.
`C/C(=N\OCC(=O)Nc1cc(C)cc(C)c1)c1ccc2c(c1)OCCO2` gave KCNQ2 block inactive.
For Cc1nc(NC(=O)C2CC2)sc1C(=O)N1CCCCC1 the results were KCNQ2 block inactive and KCNQ2 pot 1.16.
